Reference: the supplement of paper PMC11732987, “Enantioselective OTUD7B fragment discovery through chemoproteomics screening and high-throughput optimisation” (Communications Chemistry, 2025)

What was measured:
Assay in all cases: log2 ratio of Biotin-Ahx-Ub-VS probe labelling (fragment/DMSO); higher = less target engagement (more negative = stronger competition), active = hit call of the paper (q ≤ 0.05, log2 ratio ≤ -1)
Settings in all cases: compound concentration: 200 uM; treatment time: 3 h
USP42 = target: T1, USP42 (UniProt Q9H9J4)
T1 sequence (whole entry): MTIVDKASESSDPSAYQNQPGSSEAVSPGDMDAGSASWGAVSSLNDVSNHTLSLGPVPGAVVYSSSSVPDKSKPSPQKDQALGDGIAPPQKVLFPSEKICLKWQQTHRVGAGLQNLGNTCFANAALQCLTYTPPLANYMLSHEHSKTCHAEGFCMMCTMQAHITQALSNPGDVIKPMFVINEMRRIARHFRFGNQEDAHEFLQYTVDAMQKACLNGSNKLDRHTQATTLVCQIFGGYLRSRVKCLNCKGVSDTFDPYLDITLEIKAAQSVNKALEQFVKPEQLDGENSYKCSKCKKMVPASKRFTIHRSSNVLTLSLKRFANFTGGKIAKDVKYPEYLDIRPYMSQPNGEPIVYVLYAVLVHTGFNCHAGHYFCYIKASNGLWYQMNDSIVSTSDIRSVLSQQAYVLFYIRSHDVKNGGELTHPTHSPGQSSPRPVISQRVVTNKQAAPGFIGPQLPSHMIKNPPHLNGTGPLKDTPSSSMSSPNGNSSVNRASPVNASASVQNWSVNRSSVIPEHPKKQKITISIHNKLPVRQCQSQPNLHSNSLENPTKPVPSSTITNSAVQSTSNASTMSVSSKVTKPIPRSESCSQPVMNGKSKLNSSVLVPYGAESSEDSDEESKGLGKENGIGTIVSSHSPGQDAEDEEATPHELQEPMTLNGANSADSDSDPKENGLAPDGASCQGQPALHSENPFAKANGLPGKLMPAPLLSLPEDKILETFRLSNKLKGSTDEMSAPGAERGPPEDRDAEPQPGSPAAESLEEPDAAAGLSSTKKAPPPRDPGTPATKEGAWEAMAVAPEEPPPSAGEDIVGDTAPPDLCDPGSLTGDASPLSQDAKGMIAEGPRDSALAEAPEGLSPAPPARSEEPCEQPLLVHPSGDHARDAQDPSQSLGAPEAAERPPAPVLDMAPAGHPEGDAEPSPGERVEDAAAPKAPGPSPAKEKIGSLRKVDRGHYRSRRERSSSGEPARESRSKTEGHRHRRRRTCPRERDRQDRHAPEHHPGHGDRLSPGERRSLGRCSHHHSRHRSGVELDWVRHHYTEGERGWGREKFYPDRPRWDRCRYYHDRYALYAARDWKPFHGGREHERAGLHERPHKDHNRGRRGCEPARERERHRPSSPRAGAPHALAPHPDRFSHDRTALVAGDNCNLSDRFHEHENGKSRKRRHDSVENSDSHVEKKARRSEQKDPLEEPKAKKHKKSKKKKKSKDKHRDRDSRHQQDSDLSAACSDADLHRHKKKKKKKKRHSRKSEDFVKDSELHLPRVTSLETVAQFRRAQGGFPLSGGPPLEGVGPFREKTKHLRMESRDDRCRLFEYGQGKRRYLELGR
How it was run: (§1)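 Fragment (200 µM) or vehicle was incubated for 3 h with triplicate HEK293T lysate samples of 495 µg, which were then treated with Biotin-Ahx-Ub-VS at 0.5 µM final for 1 h. Labelled DUBs were enriched on NeutrAvidin, digested with LysC and trypsin, and analysed by diaPASEF LC-MS/MS. Values are average log2 fragment/vehicle ratios from an unpaired t-test on global-median-normalised Spectronaut label-free quantities, using proteins with ≥2 unique peptides.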

USP46 = USP46 (UniProt P62068)
How it was run: as §1

USP47 = target: T2, USP47 (UniProt Q96K76)
T2 sequence (whole entry): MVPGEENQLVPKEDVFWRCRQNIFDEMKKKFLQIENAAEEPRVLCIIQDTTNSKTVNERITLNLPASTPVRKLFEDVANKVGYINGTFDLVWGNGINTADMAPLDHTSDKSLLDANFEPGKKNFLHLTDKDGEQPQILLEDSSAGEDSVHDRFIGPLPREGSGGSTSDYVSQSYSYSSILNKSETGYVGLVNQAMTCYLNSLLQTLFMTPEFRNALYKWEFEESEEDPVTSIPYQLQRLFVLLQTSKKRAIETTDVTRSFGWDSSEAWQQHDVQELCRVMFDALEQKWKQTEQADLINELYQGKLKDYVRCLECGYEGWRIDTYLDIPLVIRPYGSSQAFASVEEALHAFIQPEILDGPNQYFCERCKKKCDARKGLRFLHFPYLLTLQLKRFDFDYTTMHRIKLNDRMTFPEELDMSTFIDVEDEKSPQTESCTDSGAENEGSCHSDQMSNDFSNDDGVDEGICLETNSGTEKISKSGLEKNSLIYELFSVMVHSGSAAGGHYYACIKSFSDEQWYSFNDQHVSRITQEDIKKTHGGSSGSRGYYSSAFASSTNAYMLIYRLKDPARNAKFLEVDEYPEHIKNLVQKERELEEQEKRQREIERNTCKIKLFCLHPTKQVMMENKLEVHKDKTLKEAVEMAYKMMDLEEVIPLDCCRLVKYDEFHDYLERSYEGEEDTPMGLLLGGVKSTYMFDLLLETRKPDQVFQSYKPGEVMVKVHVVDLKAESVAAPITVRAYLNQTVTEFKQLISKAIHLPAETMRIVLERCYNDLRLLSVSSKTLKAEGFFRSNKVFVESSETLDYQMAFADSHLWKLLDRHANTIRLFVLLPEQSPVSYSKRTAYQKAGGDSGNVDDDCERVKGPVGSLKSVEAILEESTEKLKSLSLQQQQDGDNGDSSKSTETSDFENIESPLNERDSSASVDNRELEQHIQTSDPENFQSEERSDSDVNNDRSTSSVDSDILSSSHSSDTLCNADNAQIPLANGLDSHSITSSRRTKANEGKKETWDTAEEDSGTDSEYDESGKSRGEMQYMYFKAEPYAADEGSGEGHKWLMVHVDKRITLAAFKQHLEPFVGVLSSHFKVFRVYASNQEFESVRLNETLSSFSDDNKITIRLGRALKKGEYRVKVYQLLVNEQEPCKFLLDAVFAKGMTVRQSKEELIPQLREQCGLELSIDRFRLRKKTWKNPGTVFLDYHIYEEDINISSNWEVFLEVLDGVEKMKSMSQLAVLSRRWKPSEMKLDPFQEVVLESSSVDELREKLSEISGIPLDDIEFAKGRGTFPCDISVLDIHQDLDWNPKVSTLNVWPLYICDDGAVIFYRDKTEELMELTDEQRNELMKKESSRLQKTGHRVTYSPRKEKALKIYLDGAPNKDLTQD
How it was run: as §1

USP48 = target: T3, USP48 (UniProt Q86UV5)
T3 sequence (whole entry): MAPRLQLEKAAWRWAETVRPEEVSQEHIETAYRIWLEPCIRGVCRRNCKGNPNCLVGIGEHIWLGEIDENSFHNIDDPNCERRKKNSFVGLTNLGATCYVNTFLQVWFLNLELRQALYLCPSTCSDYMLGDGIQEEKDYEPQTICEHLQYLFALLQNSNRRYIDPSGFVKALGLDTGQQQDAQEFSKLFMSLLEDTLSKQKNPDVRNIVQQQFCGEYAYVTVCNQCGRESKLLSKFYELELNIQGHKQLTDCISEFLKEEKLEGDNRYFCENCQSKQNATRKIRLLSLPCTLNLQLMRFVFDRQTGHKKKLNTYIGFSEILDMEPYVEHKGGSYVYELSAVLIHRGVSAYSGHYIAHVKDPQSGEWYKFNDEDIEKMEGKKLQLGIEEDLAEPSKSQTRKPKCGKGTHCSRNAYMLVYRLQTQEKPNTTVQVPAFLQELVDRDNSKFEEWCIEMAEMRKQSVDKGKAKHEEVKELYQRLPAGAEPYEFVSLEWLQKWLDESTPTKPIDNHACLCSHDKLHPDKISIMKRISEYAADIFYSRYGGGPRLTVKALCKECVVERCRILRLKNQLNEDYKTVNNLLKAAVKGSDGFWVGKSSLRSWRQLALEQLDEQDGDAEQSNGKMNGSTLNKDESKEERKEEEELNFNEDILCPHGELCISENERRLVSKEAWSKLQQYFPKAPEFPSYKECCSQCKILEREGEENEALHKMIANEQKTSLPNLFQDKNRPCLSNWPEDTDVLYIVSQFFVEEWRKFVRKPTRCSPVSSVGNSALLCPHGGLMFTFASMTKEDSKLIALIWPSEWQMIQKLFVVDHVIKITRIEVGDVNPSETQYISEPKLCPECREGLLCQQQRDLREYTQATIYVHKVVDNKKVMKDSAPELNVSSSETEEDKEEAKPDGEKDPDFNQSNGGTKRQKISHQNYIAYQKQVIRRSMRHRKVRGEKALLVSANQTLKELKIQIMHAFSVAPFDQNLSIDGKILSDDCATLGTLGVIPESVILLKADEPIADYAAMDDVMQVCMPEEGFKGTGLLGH
How it was run: as §1

USP5 = target: T4, USP5 (UniProt P45974)
T4 sequence (whole entry): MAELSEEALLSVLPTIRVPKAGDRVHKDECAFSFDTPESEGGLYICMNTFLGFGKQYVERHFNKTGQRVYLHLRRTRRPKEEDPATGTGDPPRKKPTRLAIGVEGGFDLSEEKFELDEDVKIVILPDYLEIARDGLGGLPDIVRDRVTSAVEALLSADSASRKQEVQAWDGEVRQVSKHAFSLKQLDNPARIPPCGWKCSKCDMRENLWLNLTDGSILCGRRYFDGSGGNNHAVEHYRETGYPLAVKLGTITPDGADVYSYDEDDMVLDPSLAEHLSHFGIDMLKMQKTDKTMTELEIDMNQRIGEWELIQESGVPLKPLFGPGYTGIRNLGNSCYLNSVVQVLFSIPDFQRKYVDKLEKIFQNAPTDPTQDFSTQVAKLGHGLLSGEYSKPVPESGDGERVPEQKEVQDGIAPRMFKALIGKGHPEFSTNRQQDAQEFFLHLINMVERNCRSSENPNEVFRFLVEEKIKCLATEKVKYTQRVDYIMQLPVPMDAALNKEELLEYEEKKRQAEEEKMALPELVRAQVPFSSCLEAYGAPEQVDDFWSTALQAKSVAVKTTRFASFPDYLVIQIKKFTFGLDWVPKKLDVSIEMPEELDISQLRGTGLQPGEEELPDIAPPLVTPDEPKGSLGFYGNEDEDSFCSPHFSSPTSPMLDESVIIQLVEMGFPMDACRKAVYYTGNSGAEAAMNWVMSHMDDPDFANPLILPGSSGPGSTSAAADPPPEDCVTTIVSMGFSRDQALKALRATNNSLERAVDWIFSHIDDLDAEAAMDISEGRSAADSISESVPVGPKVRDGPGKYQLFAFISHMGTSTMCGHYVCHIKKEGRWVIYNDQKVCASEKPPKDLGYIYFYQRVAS
How it was run: as §1

USP54 = USP54 (UniProt Q70EL1)
How it was run: as §1

USP7 = USP7 (UniProt Q93009)
How it was run: as §1

USP8 = target: T5, USP8 (UniProt P40818)
T5 sequence (whole entry): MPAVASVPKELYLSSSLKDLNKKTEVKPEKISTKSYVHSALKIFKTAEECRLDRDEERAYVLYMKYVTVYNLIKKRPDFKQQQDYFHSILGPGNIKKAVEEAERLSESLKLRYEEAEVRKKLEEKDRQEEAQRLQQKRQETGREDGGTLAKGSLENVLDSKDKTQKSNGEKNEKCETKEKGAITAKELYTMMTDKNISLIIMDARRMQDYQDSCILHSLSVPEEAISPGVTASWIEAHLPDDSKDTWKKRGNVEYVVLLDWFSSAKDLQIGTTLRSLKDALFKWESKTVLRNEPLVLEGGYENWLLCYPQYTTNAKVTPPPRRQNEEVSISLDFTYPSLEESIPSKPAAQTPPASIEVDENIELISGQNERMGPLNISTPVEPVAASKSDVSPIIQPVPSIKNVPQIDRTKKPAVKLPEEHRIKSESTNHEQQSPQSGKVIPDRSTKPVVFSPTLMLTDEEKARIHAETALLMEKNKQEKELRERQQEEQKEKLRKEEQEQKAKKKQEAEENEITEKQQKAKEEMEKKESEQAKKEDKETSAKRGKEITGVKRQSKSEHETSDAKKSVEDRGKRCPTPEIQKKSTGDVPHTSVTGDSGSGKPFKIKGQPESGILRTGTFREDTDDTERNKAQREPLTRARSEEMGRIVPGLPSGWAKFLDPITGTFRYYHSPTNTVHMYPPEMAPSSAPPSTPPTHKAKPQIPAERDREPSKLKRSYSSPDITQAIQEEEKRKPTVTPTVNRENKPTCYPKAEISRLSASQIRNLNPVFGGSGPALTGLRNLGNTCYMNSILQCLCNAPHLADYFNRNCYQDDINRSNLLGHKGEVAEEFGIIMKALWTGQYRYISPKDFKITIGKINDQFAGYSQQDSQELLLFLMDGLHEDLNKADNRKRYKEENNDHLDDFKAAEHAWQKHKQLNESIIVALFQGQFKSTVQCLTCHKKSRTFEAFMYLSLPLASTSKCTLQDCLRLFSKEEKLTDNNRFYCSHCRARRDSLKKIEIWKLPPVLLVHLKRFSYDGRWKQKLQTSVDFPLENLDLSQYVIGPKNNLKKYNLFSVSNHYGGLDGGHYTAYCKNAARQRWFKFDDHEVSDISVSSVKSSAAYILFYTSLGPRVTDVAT
How it was run: as §1

Measured: log2 ratio of Biotin-Ahx-Ub-VS probe labelling

USP46, sequence (P62068 whole entry): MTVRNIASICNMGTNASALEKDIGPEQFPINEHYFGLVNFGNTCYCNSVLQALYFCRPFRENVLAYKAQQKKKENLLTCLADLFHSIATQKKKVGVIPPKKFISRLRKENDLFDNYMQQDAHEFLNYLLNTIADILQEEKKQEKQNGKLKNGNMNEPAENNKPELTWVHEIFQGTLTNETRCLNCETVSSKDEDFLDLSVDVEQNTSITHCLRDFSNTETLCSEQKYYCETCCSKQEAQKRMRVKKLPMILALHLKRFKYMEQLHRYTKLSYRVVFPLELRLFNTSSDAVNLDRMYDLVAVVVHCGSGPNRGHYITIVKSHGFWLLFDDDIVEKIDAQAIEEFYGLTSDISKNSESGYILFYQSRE
USP7, sequence (Q93009 whole entry, looked up): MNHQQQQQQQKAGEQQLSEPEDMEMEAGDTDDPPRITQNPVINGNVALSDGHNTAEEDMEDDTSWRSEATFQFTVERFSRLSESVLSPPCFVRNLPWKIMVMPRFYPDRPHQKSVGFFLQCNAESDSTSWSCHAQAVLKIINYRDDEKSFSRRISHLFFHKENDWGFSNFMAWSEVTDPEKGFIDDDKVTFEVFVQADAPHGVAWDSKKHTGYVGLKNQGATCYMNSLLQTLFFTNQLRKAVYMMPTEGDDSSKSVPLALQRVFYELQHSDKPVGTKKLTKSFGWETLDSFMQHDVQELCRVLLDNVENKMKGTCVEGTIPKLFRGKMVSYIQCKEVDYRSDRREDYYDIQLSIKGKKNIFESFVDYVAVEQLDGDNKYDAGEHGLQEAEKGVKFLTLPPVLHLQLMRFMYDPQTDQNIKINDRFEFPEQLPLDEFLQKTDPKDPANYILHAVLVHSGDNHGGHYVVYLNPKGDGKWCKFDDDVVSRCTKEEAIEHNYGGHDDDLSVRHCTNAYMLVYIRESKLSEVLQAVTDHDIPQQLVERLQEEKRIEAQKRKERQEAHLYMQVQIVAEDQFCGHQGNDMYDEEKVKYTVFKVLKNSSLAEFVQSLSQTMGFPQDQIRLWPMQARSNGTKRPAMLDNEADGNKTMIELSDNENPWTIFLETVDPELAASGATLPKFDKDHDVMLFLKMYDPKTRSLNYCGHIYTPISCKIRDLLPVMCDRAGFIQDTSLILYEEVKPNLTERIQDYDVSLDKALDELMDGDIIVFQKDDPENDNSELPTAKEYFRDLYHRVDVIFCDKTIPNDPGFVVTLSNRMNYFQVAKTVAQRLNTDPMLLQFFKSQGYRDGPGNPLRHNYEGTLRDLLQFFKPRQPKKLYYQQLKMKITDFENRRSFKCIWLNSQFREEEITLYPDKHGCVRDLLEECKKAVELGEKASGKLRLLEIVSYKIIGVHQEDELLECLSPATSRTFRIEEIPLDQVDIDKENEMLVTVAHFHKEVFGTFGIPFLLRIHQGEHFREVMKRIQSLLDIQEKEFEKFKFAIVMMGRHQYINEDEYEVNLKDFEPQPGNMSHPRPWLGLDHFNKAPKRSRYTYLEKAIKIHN
USP54, sequence (Q70EL1 whole entry): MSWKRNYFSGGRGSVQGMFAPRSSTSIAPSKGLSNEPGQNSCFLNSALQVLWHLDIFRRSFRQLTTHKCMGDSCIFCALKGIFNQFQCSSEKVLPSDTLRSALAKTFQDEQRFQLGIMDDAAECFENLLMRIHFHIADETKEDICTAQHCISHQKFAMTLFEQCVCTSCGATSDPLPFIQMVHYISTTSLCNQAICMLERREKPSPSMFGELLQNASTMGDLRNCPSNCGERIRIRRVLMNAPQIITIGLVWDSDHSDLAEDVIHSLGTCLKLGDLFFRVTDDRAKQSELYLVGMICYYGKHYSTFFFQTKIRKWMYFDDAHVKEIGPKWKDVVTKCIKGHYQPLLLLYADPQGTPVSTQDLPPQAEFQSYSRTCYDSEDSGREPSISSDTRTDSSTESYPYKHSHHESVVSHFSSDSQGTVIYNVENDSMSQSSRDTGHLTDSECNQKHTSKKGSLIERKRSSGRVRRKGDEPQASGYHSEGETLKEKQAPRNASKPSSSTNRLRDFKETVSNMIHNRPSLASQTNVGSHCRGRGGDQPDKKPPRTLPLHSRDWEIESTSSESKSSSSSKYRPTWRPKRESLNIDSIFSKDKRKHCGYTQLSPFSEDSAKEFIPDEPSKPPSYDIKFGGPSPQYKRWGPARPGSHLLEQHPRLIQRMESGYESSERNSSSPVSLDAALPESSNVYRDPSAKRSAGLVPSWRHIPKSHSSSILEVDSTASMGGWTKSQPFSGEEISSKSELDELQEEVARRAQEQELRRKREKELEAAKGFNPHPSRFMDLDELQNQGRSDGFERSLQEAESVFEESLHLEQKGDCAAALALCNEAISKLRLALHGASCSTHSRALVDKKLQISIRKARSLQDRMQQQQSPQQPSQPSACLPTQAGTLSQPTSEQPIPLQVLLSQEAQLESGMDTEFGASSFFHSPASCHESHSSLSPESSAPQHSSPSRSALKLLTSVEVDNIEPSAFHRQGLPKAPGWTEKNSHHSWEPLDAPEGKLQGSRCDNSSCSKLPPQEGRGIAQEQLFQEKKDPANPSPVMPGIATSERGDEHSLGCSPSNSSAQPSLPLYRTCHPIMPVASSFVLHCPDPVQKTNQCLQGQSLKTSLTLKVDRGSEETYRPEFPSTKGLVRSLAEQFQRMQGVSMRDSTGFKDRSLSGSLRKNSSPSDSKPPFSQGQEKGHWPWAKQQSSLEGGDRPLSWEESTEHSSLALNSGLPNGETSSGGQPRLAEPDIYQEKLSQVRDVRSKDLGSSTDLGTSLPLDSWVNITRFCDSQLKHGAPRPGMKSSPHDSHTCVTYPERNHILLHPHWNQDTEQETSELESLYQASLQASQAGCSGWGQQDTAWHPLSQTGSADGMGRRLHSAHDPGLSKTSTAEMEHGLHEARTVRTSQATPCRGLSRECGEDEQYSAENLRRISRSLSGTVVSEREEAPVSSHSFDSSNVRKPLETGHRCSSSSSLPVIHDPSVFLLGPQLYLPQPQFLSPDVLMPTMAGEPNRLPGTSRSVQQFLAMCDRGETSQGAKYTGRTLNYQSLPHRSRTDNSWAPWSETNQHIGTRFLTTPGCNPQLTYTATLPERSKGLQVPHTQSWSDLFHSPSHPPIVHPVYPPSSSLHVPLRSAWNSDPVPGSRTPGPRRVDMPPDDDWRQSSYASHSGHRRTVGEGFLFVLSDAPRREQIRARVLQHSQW

CC(O)CC1CCN(C(=O)CCl)CC1 (stereo not drawn)
inactive: USP42 0.406 | USP46 -0.263 | USP47 -0.689 | USP48 0.00631 | USP5 -0.447 | USP54 -0.0986 | USP7 -0.335 | USP8 -0.0562
